The target in one assay is HOXC9 (Homo sapiens, UniProt P31274 178-260, R193K). The assay can be described thus: PBM; 200 nM protein, PBS. The note with it: dsDNA, one strand shown.
PROP1 (Homo sapiens, UniProt O75360 56-141, F88S), sequence (O75360 56-141 F88S): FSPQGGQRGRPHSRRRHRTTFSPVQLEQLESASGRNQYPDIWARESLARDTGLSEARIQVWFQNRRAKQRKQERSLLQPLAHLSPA
PROP1 (Homo sapiens, UniProt O75360 56-141, R99H), sequence (O75360 56-141 R99H): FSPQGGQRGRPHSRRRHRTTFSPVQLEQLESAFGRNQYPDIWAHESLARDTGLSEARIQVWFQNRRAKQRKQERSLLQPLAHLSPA
HOXC9 (Homo sapiens, UniProt P31274 178-260, R222W), sequence (P31274 178-260 R222W): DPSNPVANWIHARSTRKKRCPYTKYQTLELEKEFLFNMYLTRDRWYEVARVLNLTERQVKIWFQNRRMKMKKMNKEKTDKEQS
HOXC9 (Homo sapiens, UniProt P31274 178-260, R193K), sequence (P31274 178-260 R193K): as the sequence (P31274 178-260 R222W) above, with R16K, W45R counted along it
With ATTGTATG, the binding signal is 11.1 upbm affinity estimate (log intensity, higher = more binding, comparable within an allelic series).

On to CACCATTA, for which the binding signal was 11.8 upbm affinity estimate (log intensity, higher = more binding, comparable within an allelic series).

For the sequence AGGACGTG, the binding signal was 9.75 upbm affinity estimate (log intensity, higher = more binding, comparable within an allelic series).

Take AGTATAAC: the binding signal was 11 upbm affinity estimate (log intensity, higher = more binding, comparable within an allelic series).

Take AGGGGGTG: the binding signal was 9.39 upbm affinity estimate (log intensity, higher = more binding, comparable within an allelic series).

For CATTTAGA, the binding signal is 11.3 upbm affinity estimate (log intensity, higher = more binding, comparable within an allelic series).

As to ACTTTACG, the binding signal was 11.5 upbm affinity estimate (log intensity, higher = more binding, comparable within an allelic series).

CGGTCCAG: the binding signal was 9.64 upbm affinity estimate (log intensity, higher = more binding, comparable within an allelic series).

On to CTGTTATA, for which the binding signal is 11.5 upbm affinity estimate (log intensity, higher = more binding, comparable within an allelic series).

For the sequence AGGCTCCC, the binding signal was 9.51 upbm affinity estimate (log intensity, higher = more binding, comparable within an allelic series).

TAAGAATA: the binding signal is 10.9 upbm affinity estimate (log intensity, higher = more binding, comparable within an allelic series).

In the case of TCCTTCGA, the binding signal was 9.72 upbm affinity estimate (log intensity, higher = more binding, comparable within an allelic series).

For CCGTTATA, the binding signal is 11.2 upbm affinity estimate (log intensity, higher = more binding, comparable within an allelic series).

In the case of TAAAGTGA, the binding signal was 11.4 upbm affinity estimate (log intensity, higher = more binding, comparable within an allelic series).

Take CGGGAGCC: the binding signal is 9.62 upbm affinity estimate (log intensity, higher = more binding, comparable within an allelic series).

With CGGTGCCA, the binding signal is 9.49 upbm affinity estimate (log intensity, higher = more binding, comparable within an allelic series).

For the sequence CGTAAAGA, the binding signal is 11.2 upbm affinity estimate (log intensity, higher = more binding, comparable within an allelic series).

As for ATAATAAC, the binding signal was 12 upbm affinity estimate (log intensity, higher = more binding, comparable within an allelic series).

ATCTTTAA: the binding signal was 11.4 upbm affinity estimate (log intensity, higher = more binding, comparable within an allelic series).

Regarding CTGGACGC, the binding signal is 9.69 upbm affinity estimate (log intensity, higher = more binding, comparable within an allelic series).

Turning to GGGGGGCA, the binding signal was 9.49 upbm affinity estimate (log intensity, higher = more binding, comparable within an allelic series).

For the sequence ATCTACTA, the binding signal was 10.8 upbm affinity estimate (log intensity, higher = more binding, comparable within an allelic series).

In the case of ATGTTAAC, the binding signal was 11.1 upbm affinity estimate (log intensity, higher = more binding, comparable within an allelic series).

With GAGAGCTC, the binding signal is 9.3 upbm affinity estimate (log intensity, higher = more binding, comparable within an allelic series).

As to AGACCAGG, the binding signal was 9.61 upbm affinity estimate (log intensity, higher = more binding, comparable within an allelic series).

As to CGCATTTA, the binding signal is 11.2 upbm affinity estimate (log intensity, higher = more binding, comparable within an allelic series).

In the case of ATTATCGG, the binding signal is 11.4 upbm affinity estimate (log intensity, higher = more binding, comparable within an allelic series).

As for ATTTAACA, the binding signal is 11.6 upbm affinity estimate (log intensity, higher = more binding, comparable within an allelic series).

Turning to TTATACAA, the binding signal is 11.2 upbm affinity estimate (log intensity, higher = more binding, comparable within an allelic series).

Take GAGATAAA: the binding signal is 11.1 upbm affinity estimate (log intensity, higher = more binding, comparable within an allelic series).

With CGTTAAAG, the binding signal was 11.3 upbm affinity estimate (log intensity, higher = more binding, comparable within an allelic series).

For the sequence AGCCGACC, the binding signal was 9.61 upbm affinity estimate (log intensity, higher = more binding, comparable within an allelic series).

As to CTGCATAA, the binding signal was 11.2 upbm affinity estimate (log intensity, higher = more binding, comparable within an allelic series).

Take CCTCCAGG: the binding signal is 9.34 upbm affinity estimate (log intensity, higher = more binding, comparable within an allelic series).

AGTATTAT: the binding signal was 11.6 upbm affinity estimate (log intensity, higher = more binding, comparable within an allelic series).

Take ATATTGCA: the binding signal is 11.3 upbm affinity estimate (log intensity, higher = more binding, comparable within an allelic series).

On to ATATGAAA, for which the binding signal is 11.4 upbm affinity estimate (log intensity, higher = more binding, comparable within an allelic series).

Regarding GCCCCAGC, the binding signal was 9.62 upbm affinity estimate (log intensity, higher = more binding, comparable within an allelic series).

In the case of CCCCAGCC, the binding signal was 9.69 upbm affinity estimate (log intensity, higher = more binding, comparable within an allelic series).

For the sequence CCGGAAGG, the binding signal is 9.73 upbm affinity estimate (log intensity, higher = more binding, comparable within an allelic series).

The next assay deals with PROP1 (Homo sapiens, UniProt O75360 56-141). The assay can be described thus: PBM; 200 nM protein, PBS. Particulars: dsDNA, one strand shown.
PROP1 (Homo sapiens, UniProt O75360 56-141), sequence (O75360 56-141): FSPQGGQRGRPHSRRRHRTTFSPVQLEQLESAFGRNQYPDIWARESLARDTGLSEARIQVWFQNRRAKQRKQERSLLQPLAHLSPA
For CGGGAGCC, the binding signal is 6.62 upbm affinity estimate (log intensity, higher = more binding, comparable within an allelic series).

Regarding CGGTGCCA, the binding signal was 6.41 upbm affinity estimate (log intensity, higher = more binding, comparable within an allelic series).

As for CTGGACGC, the binding signal is 6.69 upbm affinity estimate (log intensity, higher = more binding, comparable within an allelic series).

The next assay addresses PROP1 (Homo sapiens, UniProt O75360 56-141, R99H). The assay can be described thus: PBM; 200 nM protein, PBS. Particulars: dsDNA, one strand shown.
As to CGGGAGCC, the binding signal was 6.7 upbm affinity estimate (log intensity, higher = more binding, comparable within an allelic series).

CGGTGCCA: the binding signal was 6.46 upbm affinity estimate (log intensity, higher = more binding, comparable within an allelic series).

CTGGACGC: the binding signal was 6.62 upbm affinity estimate (log intensity, higher = more binding, comparable within an allelic series).

Another assay addresses HOXC9 (Homo sapiens, UniProt P31274 178-260, R222W). Put plainly: PBM; 200 nM protein, PBS. Particulars: dsDNA, one strand shown.
With CACCATTA, the binding signal was 10.6 upbm affinity estimate (log intensity, higher = more binding, comparable within an allelic series).

On to AGGACGTG, for which the binding signal is 9.71 upbm affinity estimate (log intensity, higher = more binding, comparable within an allelic series).

Regarding AGGGGGTG, the binding signal was 9.42 upbm affinity estimate (log intensity, higher = more binding, comparable within an allelic series).

As to CGGTCCAG, the binding signal is 9.63 upbm affinity estimate (log intensity, higher = more binding, comparable within an allelic series).

For the sequence AGGCTCCC, the binding signal was 9.47 upbm affinity estimate (log intensity, higher = more binding, comparable within an allelic series).

Turning to TCCTTCGA, the binding signal is 9.84 upbm affinity estimate (log intensity, higher = more binding, comparable within an allelic series).

For CCGTTATA, the binding signal is 10.3 upbm affinity estimate (log intensity, higher = more binding, comparable within an allelic series).

As for CGGGAGCC, the binding signal was 9.69 upbm affinity estimate (log intensity, higher = more binding, comparable within an allelic series).

On to CGGTGCCA, for which the binding signal is 9.58 upbm affinity estimate (log intensity, higher = more binding, comparable within an allelic series).

ATAATAAC: the binding signal was 10.7 upbm affinity estimate (log intensity, higher = more binding, comparable within an allelic series).

Turning to CTGGACGC, the binding signal was 9.74 upbm affinity estimate (log intensity, higher = more binding, comparable within an allelic series).

As for GGGGGGCA, the binding signal was 9.28 upbm affinity estimate (log intensity, higher = more binding, comparable within an allelic series).

With GAGAGCTC, the binding signal is 9.65 upbm affinity estimate (log intensity, higher = more binding, comparable within an allelic series).

In the case of AGACCAGG, the binding signal is 9.71 upbm affinity estimate (log intensity, higher = more binding, comparable within an allelic series).

On to AGCCGACC, for which the binding signal was 9.74 upbm affinity estimate (log intensity, higher = more binding, comparable within an allelic series).

Consider CCTCCAGG, for which the binding signal was 9.67 upbm affinity estimate (log intensity, higher = more binding, comparable within an allelic series).

As to GCCCCAGC, the binding signal was 9.7 upbm affinity estimate (log intensity, higher = more binding, comparable within an allelic series).

On to CCCCAGCC, for which the binding signal was 9.68 upbm affinity estimate (log intensity, higher = more binding, comparable within an allelic series).

For the sequence CCGGAAGG, the binding signal is 9.78 upbm affinity estimate (log intensity, higher = more binding, comparable within an allelic series).

Another assay concerns the target PROP1 (Homo sapiens, UniProt O75360 56-141, F88S). The assay can be described thus: PBM; 200 nM protein, PBS. Particulars: dsDNA, one strand shown.
CGGGAGCC: the binding signal was 6.53 upbm affinity estimate (log intensity, higher = more binding, comparable within an allelic series).

As for CGGTGCCA, the binding signal is 6.5 upbm affinity estimate (log intensity, higher = more binding, comparable within an allelic series).

Consider CTGGACGC, for which the binding signal was 6.59 upbm affinity estimate (log intensity, higher = more binding, comparable within an allelic series).
